Results from PubChem BioAssay.
Values joined by “and” are separate entries in the source; they are usually repeats but may differ in a detail not shown here. Equal entries are not always repeated. Active and inactive are the calls of the source.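 The calls were made as follows, unless noted: active = compounds whose cell count with miR-34 switched on is under 0.7 times the count with it off; inactive = the rest.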

Legend:
[1] = stimulators of nuclear beta-catenin in C2C12, primary screen, imaging, WNT3A-conditioned medium, mouse C2C12, NPC library (AID 1117326; in the data active = nuclear beta-catenin stimulation mostly above about 4.2%, no sharp cut-off; inactive = mostly below about 10%); details: stronger effect = higher value
[2] = stimulators of insulin release from INS-1E, primary screen, cell-based, 5 mM glucose, NPC library (AID 1117329;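 active = compound raises insulin release from rat beta cells at 5 mM glucose, no numeric limit stated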); details: rat INS-1E insulin secretion, at 10 µM, stronger effect = higher value
[3] = growth inhibition of GSK3B-pretreated HCT116 cells – cell-based, CellTiter-Glo, 0.2 to 20 µM (AID 1117336;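 active = compounds lowering colon cancer cell viability after pretreatment blocking the GSK3B kinase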); details: HCT116 viability after GSK3B inhibitor, at 20 µM, stronger effect = higher value
[4] = inhibition of endothelial tube formation, primary screen, imaging, VEGF stimulated, CD31 staining, tube area, NPC library (AID 1117340;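 active = compound that reduces growth-factor-driven endothelial tube area in a mixed cell culture, no cutoff stated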); details: VEGF-stimulated ADSC/ECFC co-culture, at 10 µM, stronger effect = higher value
[5] = glucagon-like peptide 1 release enhancers, primary assay, NCI-H716 cell line, NPC library (AID 1117341;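 active = compound raises GLP1 secretion from the human gut endocrine cells, with no numeric limit stated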); details: NCI-H716 cells, at 10 µM, stronger effect = higher value
[6] = HCT116 colon cancer cell growth inhibition, primary screen, CellTiter-Glo luminescence, NPC library (AID 1117342;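 active = compounds that lower survival of HCT116 colon cancer cells in the luminescence readout, no numeric limit stated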); details: at 20 µM (top of the series)
[7] = CellTiter-Glo luminescent readout of SW480 viability loss, NPC library primary (AID 1117343;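 active = compounds that lower viability of the colon cancer cells in the luminescence readout, with no numeric limit stated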); details: CellTiter-Glo luminescence; at 20 µM (top of the series) unless noted
[8] = decreased DLD-1 cellular survival, CellTiter-Glo luminescent readout, NPC compound collection, primary HTS (AID 1117346;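 active = compounds that lower survival of DLD-1 colon cancer cells in the luminescence readout, no cutoff given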); details: DLD-1 viability, CellTiter-Glo luminescence; at 20 µM (top of the series)
[9] = differential killing of epithelial or mesenchymal cells, primary screen, imaging, PC-3E GFP, TEM4-18 mCherry, co-culture (AID 1345086;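 active = compounds killing one labelled cell type while sparing the other, by normalised counts and ratio limits, not self-fluorescent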;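 as to all read-outs here: cells exposed to compound for 72 h before imaging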;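 as to red/green cell ratio (normalised): normalised mesenchymal count divided by normalised epithelial count so high means epithelial killing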); details: imaging cell counts, at 1 µM; for red/green cell ratio (normalised): actives lie on both sides, counts scaled to control wells, 1 = unselective
[10] = sensitizers of A549 cells to miR-34 induction, primary screen, imaging, A549 dox-inducible miR-34, nuclei and caspase counts (AID 1347080); details: A549 miR-34 inducible, Hoechst nuclei count, 48 h
[11] = biological target: NAD(+) hydrolase SARM1 (Homo sapiens) (UniProt Q6SZW1); assay: SARM1 TIR NADase inhibitors, cell lysate, NAD-Glo luminescence (AID 1508614;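 active = compound whose remaining NAD level is above about 45 nM, limit read from the data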;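 also: higher remaining NAD means stronger inhibition of SARM1 NADase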); details: SAM-TIR HEK293T lysate NADase, at 1 µM, stronger effect = higher value
[12] = hESC survival regulators, cell-based (AID 493140; call rule not given here;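 also: cells exposed to compounds for four days before counting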); details: human embryonic stem cell survival screen; stronger effect = higher value
[13] = liver-stage malaria parasite growth inhibition, primary screen, cell-based, HepG2, luciferase luminescence, HepG2 viability (AID 624349; in the data active = parasite load remaining mostly below about 12%, no sharp cut-off; inactive = mostly above about 10%;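 also: 100% = mean of DMSO negative control wells on the same plate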); details: P. berghei liver stage in HepG2, luciferase luminescence, concentration not given here; parasite load remaining: stronger effect = lower value; viability: measured here: HepG2 viability without parasites
[14] = survival rescue of mitochondrial mutant cells in low glucose, primary screen, MELAS cybrids, Rieske KO mouse fibroblasts, CellTiter-Glo (AID 1508586;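 active = mean z-score across replicates of 1.96 or higher in either the MELAS or the Rieske mutant cell line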;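 also: z relative to plate mean and SD of compound and empty wells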)
[15] = measured here: epithelial PC-3E GFP cell survival
[16] = measured here: mesenchymal TEM4-18 mCherry cell survival
[17] = stronger effect = lower value, cell number ratio, induced over uninduced
[18] = measured here: relative caspase fold change +Dox/-Dox
[19] = measured here: total cells with miR-34 induction, stronger effect = lower value
[20] = measured here: total cells without miR-34 induction
[21] = MELAS cybrid survival, CellTiter-Glo 48 h, stronger effect = higher value
[22] = Rieske KO mouse fibroblast survival, CellTiter-Glo 72 h

Chain of NAD(+) hydrolase SARM1 (Homo sapiens) (Q6SZW1 whole entry, looked up): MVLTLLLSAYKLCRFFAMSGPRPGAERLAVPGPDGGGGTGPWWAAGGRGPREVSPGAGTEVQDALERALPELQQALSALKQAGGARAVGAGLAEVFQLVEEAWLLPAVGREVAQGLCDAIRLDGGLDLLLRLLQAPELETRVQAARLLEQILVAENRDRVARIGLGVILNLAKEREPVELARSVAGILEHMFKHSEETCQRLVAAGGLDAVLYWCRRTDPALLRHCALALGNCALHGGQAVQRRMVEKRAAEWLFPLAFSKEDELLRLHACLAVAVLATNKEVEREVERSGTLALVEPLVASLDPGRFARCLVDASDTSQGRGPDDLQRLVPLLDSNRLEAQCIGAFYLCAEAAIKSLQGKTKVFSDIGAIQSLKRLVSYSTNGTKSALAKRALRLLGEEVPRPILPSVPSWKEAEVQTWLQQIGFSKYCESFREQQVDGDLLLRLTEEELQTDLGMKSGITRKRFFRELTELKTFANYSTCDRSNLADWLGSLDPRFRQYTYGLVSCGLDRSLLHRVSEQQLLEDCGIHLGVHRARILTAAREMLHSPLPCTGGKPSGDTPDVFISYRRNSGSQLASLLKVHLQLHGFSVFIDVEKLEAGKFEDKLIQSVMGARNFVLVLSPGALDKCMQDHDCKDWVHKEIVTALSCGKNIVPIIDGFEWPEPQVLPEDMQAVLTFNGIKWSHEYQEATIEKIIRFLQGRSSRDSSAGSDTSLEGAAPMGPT

CCCCOCCOCCOCc1cc2c(cc1CCC)OCO2
nuclear beta-catenin stimulation ([1]; at 10 µM): 0.2% (inactive)
nuclear beta-catenin stimulation ([1]; stimulation, at 2 µM): 1.7%
insulin secretion stimulation [2]: 1.3% (inactive)
viability decrease [3]: -13.9% (inactive)
tube area decrease [4]: -2.7% (inactive)
GLP1 secretion stimulation [5]: -2.6% (inactive)
inhibition of viability [6]: 24.7% (inactive)
viability decrease (inhibition) [7]: 11.6% (inactive)
viability decrease (inhibition) [8]: 14.4% (inactive)
red/green cell ratio (normalised) [9]: 0.78 (inactive)
normalised cell number [9, 15]: 1.28
normalised cell number [9, 16]: 1
fold change [10, 17]: 0.878 (inactive)
fold change [10, 18]: 0.573
cell count [10, 19]: 7660
cell count [10, 20]: 8730
remaining NAD [11]: 10 nM (inactive)

Cc1c(N)c(=O)n(-c2ccccc2)n1C
survival [12]: 19.6 (inactive)
parasite load remaining [13]: 27.9% (inactive) and 86.5% (inactive) and 114% (inactive)
viability [13]: 47% and 66.5% and 89.3%
nuclear beta-catenin stimulation ([1]; at 10 µM): 1.1% (inactive)
nuclear beta-catenin stimulation ([1]; stimulation, at 2 µM): 1.8%
insulin secretion stimulation [2]: -0.3% (inactive)
viability decrease [3]: -9.25% (inactive)
tube area decrease [4]: -13.4% (inactive)
GLP1 secretion stimulation [5]: 1.1% (inactive)
inhibition of viability [6]: -5.1% (inactive)
viability decrease (inhibition) [7]: 45.9% (inactive)
viability decrease (inhibition) [8]: 10.9% (inactive)
red/green cell ratio (normalised) [9]: 0.99 (inactive)
normalised cell number [9, 15]: 1.14
normalised cell number [9, 16]: 1.13
fold change [10, 17]: 0.844 (inactive)
fold change [10, 18]: 1.06
cell count [10, 19]: 8260
cell count [10, 20]: 9790
z-score [14, 21]: -0.073 (inactive)
z-score [14, 22]: -0.119

CCCCNc1ccc(C(=O)OCCOCCOCCOCCOCCOCCOCCOCCOCCOC)cc1
survival [12]: 33.2 (inactive)
parasite load remaining [13]: 14% (inactive) and 88.5% (inactive)
viability [13]: 47.7% and 90.2%
nuclear beta-catenin stimulation ([1]; at 10 µM): -0.8% (inactive)
nuclear beta-catenin stimulation ([1]; stimulation, at 2 µM): 0.5%
insulin secretion stimulation [2]: -2.3% (inactive)
viability decrease [3]: 9.3% (inactive)
tube area decrease [4]: 4.2% (inactive)
GLP1 secretion stimulation [5]: -2.3% (inactive)
inhibition of viability [6]: 31.5% (inactive)
viability decrease (inhibition) [7]: 13% (active)
viability decrease (inhibition) [8]: -17.6% (inactive)
red/green cell ratio (normalised) [9]: 1.21 (inactive)
normalised cell number [9, 15]: 0.86
normalised cell number [9, 16]: 1.04
fold change [10, 17]: 0.937 (inactive)
fold change [10, 18]: 1.37
cell count [10, 19]: 8120
cell count [10, 20]: 8660
z-score [14, 21]: -0.167 (inactive)
z-score [14, 22]: 0.149
remaining NAD [11]: 10 nM (inactive)

Cc1cc2nc3ccc(=[N+](C)C)cc-3sc2cc1N
nuclear beta-catenin stimulation ([1]; at 10 µM): 21.6% (inactive)
nuclear beta-catenin stimulation ([1]; stimulation, at 2 µM): 1%
insulin secretion stimulation [2]: -0.6% (inactive)
viability decrease [3]: 90.5% (active)
tube area decrease [4]: 108% (active)
GLP1 secretion stimulation [5]: -3.7% (inactive)
inhibition of viability [6]: 82.7% (active)
viability decrease (inhibition) [7]: 85% (active)
viability decrease (inhibition) [8]: 38.4% (inactive)
red/green cell ratio (normalised) [9]: 1.59 (inactive)
normalised cell number [9, 15]: 0.17
normalised cell number [9, 16]: 0.28
fold change [10, 17]: 1.11 (inactive)
fold change [10, 18]: 1.04
cell count [10, 19]: 2760
cell count [10, 20]: 2500
remaining NAD [11]: 10 nM (inactive)

O=C1OC(CN2CCOCC2)CN1/N=C/c1ccc([N+](=O)[O-])o1 (centres undefined)
parasite load remaining [13]: 37.8% (inactive)
viability [13]: 89.8%
nuclear beta-catenin stimulation ([1]; at 10 µM): 1.3% (inactive)
nuclear beta-catenin stimulation ([1]; stimulation, at 2 µM): 3.6%
insulin secretion stimulation [2]: -1.4% (inactive)
viability decrease [3]: 31.8% (inactive)
tube area decrease [4]: -4.4% (inactive)
GLP1 secretion stimulation [5]: -0.3% (inactive)
inhibition of viability [6]: 24.6% (inactive)
viability decrease (inhibition) [7]: 22% (inactive)
viability decrease (inhibition) [8]: -32.5% (inactive)
red/green cell ratio (normalised) [9]: 1.05 (inactive)
normalised cell number [9, 15]: 1.05
normalised cell number [9, 16]: 1.1
fold change [10, 17]: 0.949 (inactive) and 0.857 (inactive)
fold change [10, 18]: 0.904 and 1.34
cell count [10, 19]: 8490 and 8240
cell count [10, 20]: 8940 and 9610
z-score [14, 21]: -1.3 (inactive)
z-score [14, 22]: -1.11
remaining NAD [11]: 10 nM (inactive)

Cc1ncc(CSSCc2cnc(C)c(O)c2CO)c(CO)c1O
nuclear beta-catenin stimulation ([1]; at 10 µM): 0.2% (inactive)
nuclear beta-catenin stimulation ([1]; stimulation, at 2 µM): -2.2%
insulin secretion stimulation [2]: 1.7% (inactive)
viability decrease [3]: 4.2% (inactive)
tube area decrease [4]: -25.7% (inactive)
GLP1 secretion stimulation [5]: 6.7% (inactive)
inhibition of viability [6]: 14.3% (inactive)
viability decrease (inhibition) [7]: 6.1% (inactive)
viability decrease (inhibition) [8]: 15.6% (inactive)
red/green cell ratio (normalised) [9]: 0.89 (inactive)
normalised cell number [9, 15]: 1.03
normalised cell number [9, 16]: 0.92
fold change [10, 17]: 0.95 (inactive)
fold change [10, 18]: 0.868
cell count [10, 19]: 8920
cell count [10, 20]: 9390
remaining NAD [11]: 10 nM (inactive)

CN1C(=O)CC(c2ccccc2)C1=O (centres undefined)
survival [12]: 19.1 (inactive)
parasite load remaining [13]: 94.6% (inactive)
viability [13]: 73.1%
nuclear beta-catenin stimulation ([1]; at 10 µM): 0.4% (inactive)
nuclear beta-catenin stimulation ([1]; stimulation, at 2 µM): 0.3%
insulin secretion stimulation [2]: -0.7% (inactive)
viability decrease [3]: 4.95% (inactive)
tube area decrease [4]: -2.7% (inactive)
GLP1 secretion stimulation [5]: -0.4% (inactive)
inhibition of viability [6]: -5.7% (inactive)
viability decrease (inhibition) [7]: 54.4% (active)
viability decrease (inhibition) [8]: 12.9% (inactive)
red/green cell ratio (normalised) [9]: 0.99 (inactive)
normalised cell number [9, 15]: 1.01
normalised cell number [9, 16]: 1
fold change [10, 17]: 0.941 (inactive) and 0.972 (inactive)
fold change [10, 18]: 1.17 and 0.864
cell count [10, 19]: 9250 and 9510
cell count [10, 20]: 9830 and 9780
z-score [14, 21]: 0.397 (inactive)
z-score [14, 22]: 0.0941
remaining NAD [11]: 10 nM (inactive)

CCCCCCCCCCCCCCCC[N+](C)(C)CCN(Cc1ccc(OC)cc1)c1ncccn1
survival [12]: 0.417 (inactive)
parasite load remaining [13]: 24.3% (inactive)
viability [13]: 77.4%
nuclear beta-catenin stimulation ([1]; at 10 µM): -5.4% (inactive)
nuclear beta-catenin stimulation ([1]; stimulation, at 2 µM): 0%
insulin secretion stimulation [2]: 2.9% (inactive)
viability decrease [3]: 100% (active)
tube area decrease [4]: 110% (active)
GLP1 secretion stimulation [5]: 79.6% (active)
inhibition of viability [6]: 101% (active)
viability decrease (inhibition) [7]: 120% (active)
viability decrease (inhibition) [8]: 103% (active)
red/green cell ratio (normalised) [9]: 0.95 (inactive)
normalised cell number [9, 15]: 1.06
normalised cell number [9, 16]: 1
fold change [10, 17]: 0.797 (inactive)
fold change [10, 18]: 1.23
cell count [10, 19]: 4700
cell count [10, 20]: 5900
z-score [14, 21]: -2.42 (inactive)
z-score [14, 22]: 1.31
remaining NAD [11]: 10 nM (inactive)
